Reference: PubChem BioAssay AID624297 (National Center for Advancing Translational Sciences (NCATS), 2012)
In all, about 340,000 compounds went through this assay and about 6,200 (1.8%) were called active. Another 10% or so got no clear call; they are omitted. The list comes from a sample in which actives are over-represented; it also holds similar structures and randomly drawn compounds. Values without a mark were called inactive. Calls follow the shape of the dose curve; as a rule, active = well fitted activation curve with a large enough effect; inconclusive = small, poorly fitted or top-dose-only effect; inactive = no such curve, though single readings can be large or run the other way.

Assay: A quantitative high throughput screen for small molecules that induce DNA re-replication in SW480 colon adenocarcinoma cells. Also: nearly all actives have a fitted effect of over 55% in size. As to re-replication activation: % of control where 0% means no effect.
Conditions: Hoechst DNA content imaging, 48 h; series mostly up to 46.1 µM; re-replication activation: at the top concentration
Text: H Molecular Libraries Probe Production Network [MLPCN] NIH Chemical Genomics Center [NCGC] MLPCN Grant: Fast Track K99 CA136555 Assay Provider: Melvin DePamphilis, NICHD, NIH Assay Overview Eukaryotic cells normally restrict genome duplication to once per cell division. When this process is aberrant, DNA re-replication occurs when cells reinitiate DNA replication before the first round of replication is complete. DNA re-replication induces the DNA damage response, arrests cell proliferation, and triggers apoptosis. The cell cycle components cyclin A, Cdt-1, Cdc6 and geminin are critical regulators of this process and their misregulation results in DNA re-replication in normal and cancer cells. To identify compounds that induce re-replication in normal cells, an image-based assay was used to measure DNA content of nuclei, as detected by the fluorescent DNA binding dye, Hoechst. Cell nuclei were imaged by a fluorescence scanning plate imager and compounds that induce DNA re-replication were identified by the increase of nuclei with elevated fluorescence intensity
For screening, 250 cells in 5 uL/well were dispensed into black clear 1536-well plates (Aurora) using a solenoid-based dispenser. Following transfer of 23 nL compound or DMSO vehicle by a pin tool, the plates were incubated 48 hr at 37 C and 5% CO2. After addition of 1 uL/well Hoescht stain, the plates were incubated 40 min at 37 C, 5% CO2 and total intensity of fluorescent objects (nuclei) were enumerated by an Acumen Explorer Ex3 (TTP LabTech) fluorescence scanning plate imager (405 nm excitation, 500-530 nm emission). Keywords: NIH Roadmap, MLPCN, MLI, MLSMR, qHTS, NCGC, DNA replication, cancer
Potency is read from the fitted curve at half-maximal effect.

Structure (SMILES)	re-replication activation	Potency
COc1ccc(NC(=S)NC2CCS(=O)(=O)C2)cc1 (stereo not given)	-4.58%	–
COc1ccccc1NC(=O)CSc1nc2sc3c(c2c(=O)n1-c1ccccc1)CCN(C)C3	-6.29%	–
NC(CSC1(c2ccccc2)c2ccccc2-c2ccccc21)C(=O)O (stereo not given)	-2.84%	–
Cc1sc2nc(SCCO)n(-c3ccccc3)c(=O)c2c1C	-5.37%	–
CCC(C)N1C(=O)S/C(=C/c2ccc(Sc3nc4ccccc4[nH]3)o2)C1=O (stereo not given)	–	18.4 µM (active)
O=S(=O)(NCc1ccc(Cl)cc1Cl)c1cccs1	0.858%	–
COc1ccc(-c2cc(C(=O)NCCCn3ccnc3)no2)cc1	-4.18%	–
CCOC(=O)c1sc(NC(=O)COc2ncnc3ccccc23)c(C(=O)OCC)c1C	6.73%	–
CCOc1cc(C=NNC(=O)CCCC(=O)NN=Cc2ccc(O)c(OCC)c2)ccc1O	-6.49%	–
CCOc1ccc(N(C(=O)c2snc(C(N)=O)c2N)C(C(=O)NCC2CCCO2)c2c[nH]c3ccccc23)cc1 (stereo not given)	10.8%	–
Cc1noc(C)c1NC(=O)Nc1ccc2c(c1)C(=O)N([C@H](C)CO)C[C@H](C)[C@@H](CN(C)C(=O)Nc1ccc(C(F)(F)F)cc1)O2	-53.2%	–
CCC(CO)Oc1cc(NCc2ccccc2)c2ncn(C3CCCC3)c2c1 (stereo not given)	5.67%	–
Cc1ccc(S(=O)(=O)Cc2cc(-c3ccc(Cl)cc3)no2)cc1	22.8%	–
CC1CCCCC1NC(=O)/C(C#N)=C/C=C/c1ccccc1[N+](=O)[O-] (stereo not given)	–	6.51 µM (active)
COc1ccc(CS(=O)/C(Cl)=C(/Cl)C(=O)Nc2ccc(OC)nc2)cc1 (stereo not given)	–	0.259 µM (active)
CCNc1nc(NCC)nc(N/N=C/c2ccc(O)c(OC)c2)n1	-6.79%	–
O=C(CSc1cccc2cccnc12)N/N=C/c1cccnc1	–	7.31 µM (active)
COc1ccc(O)c(C=Nc2cc(C)on2)c1	24.5%	–
CCN(CC)S(=O)(=O)c1ccc(N2CCOCC2)c(NC(=O)c2ccc(=O)n(C)n2)c1	-15.4%	–
CSCCC(NC(=O)COc1ccccc1)C(=O)N1CCN(c2cccc(C(F)(F)F)c2)CC1 (stereo not given)	-61.9%	–
Cc1csc(=O)n1CC(=O)Nc1ccc(S(C)(=O)=O)cc1	-2.89%	–
COc1cc(/C=C/CNC[C@H]2O[C@@H](n3cnc(C(N)=O)n3)[C@H](O)[C@@H]2O)ccc1O	1.29%	–
COc1ccccc1N1N=C(c2cccs2)CC1c1ccccc1 (stereo not given)	–	2.59 µM (active)
COc1ccc(OC)c2[nH]c(=O)c(CCNC(=O)C(C)(C)C)cc12	-5.04%	–

Structure (SMILES)	re-replication activation	Potency
Cc1cc(Nc2ccc(Cl)cc2)nc(N2CCOCC2)n1	-110%	–
O=C(C(=O)N1CCc2ccccc2C1)N1CCc2ccccc2C1	-3.4%	–
CN1C(=O)c2ccc(NC(=O)c3c(F)c(F)c(F)c(F)c3F)cc2C1=O	-4.95%	–
CNc1nc(=O)n(C2CCCO2)cc1C (stereo not given)	6.26%	–
COC(=O)c1ccc(N2CCOCC2)c(NC(=O)c2ccc3c(c2)OCCO3)c1	2.41%	–
COc1ccc(S(=O)(=O)N2CCC(C(=O)NCc3ccco3)CC2)cc1C	7.9%	–
COc1ccc(CCNC(=O)COC(=O)c2ncc(Cl)c(Cl)c2Cl)cc1OC	5.84%	–
CC(C)C(NC(=O)c1c(F)cccc1F)C(=O)NNC(=O)c1ccccc1 (stereo not given)	3.18%	–
CN1c2ccc(C=O)c3c(C=O)ccc(c23)N(C)C1(C)C	–	3.26 µM (active)
CN(C(=O)c1cccc(NC(=O)Cc2ccc(NC(=O)C3CCCN(C(=O)C4CCCC4)C3)cc2)c1)C1CCC1 (stereo not given)	-19.7% [at 9.22 µM]	–
O=C(Oc1ccc(Br)cc1)c1cccnc1	-2.56%	–
CCCCN1CC(CO)Oc2cccc(F)c2S1(=O)=O (stereo not given)	-13%	–
Cc1cc(C)c([N+](=O)[O-])cc1-c1ccc(/C=N/NC(=O)c2nonc2N)o1	-0.463%	–
C#CCNC(=O)C1=C[C@@H](c2ccccc2)[C@H](CCCO)[C@@H](OCC)O1	–	23.1 µM (active)
O=S(=O)(O)c1cc2onnc2c2ccccc12	-4.34%	–
Cc1ccc(S(=O)(=O)N2[C@@H](c3cccc4ccccc34)C(C(=O)O)=C[C@H]2C(C)(C)C)cc1	-25.3% [at 9.22 µM]	–
CC(C(=O)NC1CCCC1)N(c1ccc(Oc2ccccc2)cc1)S(C)(=O)=O (stereo not given)	11.2%	–
CCNC(=S)N1CCN(S(=O)(=O)c2ccc(Cl)s2)CC1	6.77%	–
NC(=O)c1ccccc1N(Cc1ccccc1)S(=O)(=O)c1ccccc1	0.226%	–
Cc1cc(C(=O)N/N=C/c2cc([N+](=O)[O-])cc(C)c2O)n[nH]1	14.2%	–
Oc1ccc(CNc2ccccc2O)cc1	–	20.6 µM (active)
O=C(CNC(=O)c1ccccc1F)OCC(=O)c1c[nH]c2ccccc12	-0.0394%	–
NC(=O)c1ncn([C@@H]2O[C@H](CN=C3NS(=O)(=O)c4ccccc43)[C@@H](O)[C@H]2O)n1	-0.422%	–
COC(=O)c1c(NC(=O)C2CC(C)=C(C)CC2C(=O)O)sc2c1CCCCC2 (stereo not given)	-9.14%	–

Structure (SMILES)	re-replication activation	Potency
CCc1nc(C)cn1S(=O)(=O)c1cc([N+](=O)[O-])ccc1Cl	–	4.11 µM (active)
CCOc1cccc(/C=N/NC(=S)NCCN2CCOCC2)c1O	–	1.46 µM (active)
CNC(=O)COC(=O)c1cc(-c2ccc(OC)cc2)nc2ccccc12	-4.03%	–
CCCCN(C)C(=O)C1CCN(Cc2ccccn2)CC1	-0.529% [at 9.22 µM]	–
CC(C)N(C(=O)[C@H]1C[C@H](CC(=O)NCCC2=CCCCC2)C(=O)N2CCc3c([nH]c4cc(CCC(=O)N(C)C)ccc34)[C@]12C)C(C)C	1.7%	–
CC(C)(C)OC(=O)NNc1c2ccccc2nc2ccccc12	18.8%	–
N=C1c2ccccc2-c2ccccc21	-2.91%	–
Cc1ccc(CCNC(=O)c2ccc3nc4ccccc4c(=O)n3c2)cc1	0.89%	–
Fc1ccc(N2N=C(c3cccs3)CC2c2ccco2)c(F)c1 (stereo not given)	–	23.1 µM (active)
CC[C@]12c3[nH]c4cc(CCC(=O)N(C)C)ccc4c3CCN1C(=O)[C@@H](CC(=O)NCCCn1ccnc1)C[C@@H]2C(=O)N1CCN(C(=O)C2CC2)CC1	0.558%	–
Cc1ccc2nc3c(cc(C(=O)NCCc4ccccc4)c(=N)n3CC3CCCO3)c(=O)n2c1 (stereo not given)	–	11.6 µM (active)
Cc1cn(C2CC(O)C(CO)O2)c(=O)n(CCCc2ccccc2)c1=O (stereo not given)	-5.17%	–
Cc1c(C(=O)N2CCCc3ccccc32)oc2ccccc12	-0.943%	–
CC12CCC(C(=O)N(NC(=O)c3ccccc3O)C1=O)C2(C)C (stereo not given)	–	20.6 µM (active)
COc1ccc(/C=C(\NC(=O)c2ccc(OC)c(OC)c2)C(=O)NCCc2c[nH]c3ccccc23)cc1	-1.59%	–
Cc1ccc(NC(=O)CN(C)C(=O)c2ccc(Cl)c(S(=O)(=O)NCc3ccco3)c2)cc1	-11.7%	–
CC(=O)Nc1ccc(Nc2c3ccccc3nc3ccccc23)cc1	–	18.4 µM (active)
Cc1cccc(C)c1NC(=O)CSc1ccc([N+](=O)[O-])cn1	-14.5%	–
C[C@]12c3[nH]c4ccc(Cl)cc4c3CCN1C(=O)[C@@H](CC(=O)NCCCn1ccnc1)C[C@@H]2C(=O)N1CCOCC1	59.9%	–
Cc1cccn2c(=O)c3cc(C(=O)NCC4CCCO4)c(=N)n(Cc4ccc(F)cc4)c3nc12 (stereo not given)	–	8.2 µM (active)
Cc1ccc(NC(=O)c2cc3ccccc3o2)cc1	5.51%	–
CCN(CC)S(=O)(=O)c1cc(C(=O)Nc2cc(S(=O)(=O)N3CCOCC3)ccc2N2CCCC2)ccc1F	2.46%	–
COc1ccc(CN2CCC(n3nccc3NC(=O)CCCc3ccccc3)CC2)cc1C	–	18.4 µM (active)
NS(=O)(=O)c1ccc(NC(=O)COC(=O)c2ccco2)cc1	0.0076%	–

Structure (SMILES)	re-replication activation	Potency
C[C@]12CCC(=O)C=C1C=CC1C2CC[C@@]2(C)C1CC[C@@]21CCC(=O)O1 (stereo not given in full)	1.11%	–
COc1ccccc1N1CCN(CC(=O)NC(=O)NCc2ccco2)CC1	–	5.8 µM (active)
C=CCn1c(SCC(=O)NCCCO)nc2sc3c(c2c1=O)CCC3	-40.9%	–
CC(=O)Oc1ccccc1C1=NN(C(C)=O)C(c2ccccc2)C1 (stereo not given)	-16.4%	–
N#CC(Cc1cc2ccccc2n1S(=O)(=O)c1ccccc1)OCc1ccccc1 (stereo not given)	15.5%	–
COc1ccc(CNC2CCCCC2)cc1	-14.2%	–
O=S(=O)(Cc1ccc(Cl)cc1Cl)c1ccc(Cl)cc1	–	1.3 µM (active)
C=CCn1c(SCC(=O)NCC2CCCO2)nc2sc(C)c(C)c2c1=O (stereo not given)	0.372%	–
COc1ccc(/C=C2/CCCc3ccccc3C2=O)cc1	–	9.2 µM (active)
O=C(COC(=O)c1cccc(Cl)c1)NC(=O)NCc1ccccc1	-1.83%	–
O=C(Nc1cccc(Br)c1)C1CC(=O)N(C2CCCC2)C1 (stereo not given)	3.19%	–
COc1ccccc1N(CC(=O)Nc1ccc(C)cc1Cl)S(=O)(=O)c1cccs1	0.978%	–
C#CCOCCOCCOCCNc1nc(N2CCN(C(=O)[C@H](CCCN=C(N)N)n3cc(C(N)[C@@H](C)CC)nn3)CC2)nc(N2CCN(C(=O)[C@H](CO)n3cc([C@@H](N)C(C)C)nn3)CC2)n1 (stereo not given in full)	-3.08%	–
Cc1ccc(C2CC(=O)NC(SCC(=O)OCc3ccccc3)=C2C#N)o1 (stereo not given)	3.01%	–
COC(=O)Cc1nc2c(N)nc(N)nc2[nH]c1=O	-4.14%	–
COc1ccc(CCNC(=O)C(=O)NCC2CCCN2S(=O)(=O)c2cccs2)cc1OC (stereo not given)	-2.6%	–
Cc1ccc(N(C(=O)c2snc(C(N)=O)c2N)C(C(=O)NCC2CCCO2)c2c[nH]c3ccccc23)cc1 (stereo not given)	7.31%	–
COc1ccccc1NS(=O)(=O)c1ccc(C)c(C(=O)NNC(=O)c2csc(N3CCOCC3)n2)c1	2.11%	–
COC(=O)c1ccc(C)c(NC(=O)Cn2c(C)csc2=O)c1	5.59%	–
COc1ccccc1N(CC(=O)Nc1c(C)n(C)n(-c2ccccc2)c1=O)S(=O)(=O)c1ccccc1	–	inactive
Cc1cccn2c(=O)c3cc(C(=O)N4COCC4(C)C)n(C)c3nc12	-3.11%	–
Nc1c(C(=O)NCc2ccccc2)sc2nc3c(cc12)C(=O)CCC3	10%	–
COc1cc(OC)cc(C(=O)N[C@H](C(=O)Nc2nc3ccccc3[nH]2)C(C)C)c1	–	0.164 µM (active)
